For some of these results: Entries with a potency or affinity are not part of this list. The source made the active and inactive calls. Unless noted, how the calls were made is not given here.
How the values were obtained:
[1] = antimalarial activity against Dd2 strain (AID 2302;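 active means growth inhibition above 50% at the single 2 µM test dose, taken to imply half-maximal potency below 2 µM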;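 further: 0% = DMSO untreated growth and 100% = chloroquine plus artemisinin killed control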); conditions: P. falciparum Dd2 in RBCs, LDH growth readout, 72 h; at 2 µM; stronger effect = higher value
[2] = HepG2 cytotoxicity, primary screen, cytotoxicity control for P. falciparum antimalarial project, cell-based, ATP luminescence (AID 2303;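 active means inhibition above 50%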;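 further: 0% = DMSO wells and 100% = digitonin-killed cells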); conditions: HepG2 viability, 24-48 h, at 10 µM, stronger effect = higher value
[3] = molecular target: L-lactate dehydrogenase (Plasmodium falciparum (isolate CDC / Honduras)) (UniProt Q27743); assay: PfLDH activity inhibition – cell lysate, 3D7 strain, counter-screen for P. falciparum growth inhibition project (AID 2304);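 further: 0% = vehicle and 100% = reference inhibitor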; conditions: P. falciparum 3D7 crude extract, LDH APAD/NBT absorbance; at 2 µM; stronger effect = higher value
Chain of L-lactate dehydrogenase (Plasmodium falciparum (isolate CDC / Honduras)) (Q27743 whole entry, looked up): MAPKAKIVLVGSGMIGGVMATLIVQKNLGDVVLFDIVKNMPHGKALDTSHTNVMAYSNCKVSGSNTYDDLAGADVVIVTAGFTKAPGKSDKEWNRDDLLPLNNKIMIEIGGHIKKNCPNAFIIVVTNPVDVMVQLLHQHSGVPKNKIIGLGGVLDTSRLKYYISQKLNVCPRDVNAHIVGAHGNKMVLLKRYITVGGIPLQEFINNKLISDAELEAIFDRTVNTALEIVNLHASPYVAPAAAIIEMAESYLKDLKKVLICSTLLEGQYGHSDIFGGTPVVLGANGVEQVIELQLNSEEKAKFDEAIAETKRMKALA

[4] = inhibition of 3D7 malaria parasite growth – strain 3D7 (AID 2306);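 further: 0% = DMSO wells and 100% = chloroquine plus artemisinin control wells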; conditions: P. falciparum 3D7 erythrocytic growth, LDH absorbance, 72 h; at 2 µM; stronger effect = higher value
[5] = molecular target: Calcium-dependent protein kinase 1 (Plasmodium falciparum (isolate 3D7)) (UniProt P62344); assay: PfCDPK1 kinase inhibitors, biochemical, TCAMS library (AID 1159585; cut-off not given, nearly all actives have IC50 up to about 0.98 µM;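 further: inhibitors leave more ATP so luminescence rises with inhibition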); conditions: recombinant PfCDPK1, Kinase-Glo ATP depletion luminescence
Chain of Calcium-dependent protein kinase 1 (Plasmodium falciparum (isolate 3D7)) (P62344 whole entry, looked up): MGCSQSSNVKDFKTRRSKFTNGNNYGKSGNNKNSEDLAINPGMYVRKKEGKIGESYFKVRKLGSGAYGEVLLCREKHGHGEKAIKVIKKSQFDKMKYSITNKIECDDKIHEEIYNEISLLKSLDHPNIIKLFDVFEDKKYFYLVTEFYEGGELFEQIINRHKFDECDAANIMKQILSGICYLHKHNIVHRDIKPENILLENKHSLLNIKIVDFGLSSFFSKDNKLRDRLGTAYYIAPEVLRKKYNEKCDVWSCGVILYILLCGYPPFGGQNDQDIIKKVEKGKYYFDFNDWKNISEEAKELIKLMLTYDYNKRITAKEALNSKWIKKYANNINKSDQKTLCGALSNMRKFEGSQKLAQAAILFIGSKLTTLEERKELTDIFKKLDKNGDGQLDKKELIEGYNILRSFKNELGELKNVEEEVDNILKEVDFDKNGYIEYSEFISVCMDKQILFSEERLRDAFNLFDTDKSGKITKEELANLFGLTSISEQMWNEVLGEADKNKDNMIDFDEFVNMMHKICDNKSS

[6] = molecular target: Plasmodium falciparum protein kinase 6 (PK6, PF3D7_1337100) (UniProt Q8IDW1); assay: PfPK6 kinase inhibitors, biochemical, TCAMS library (AID 1159586); conditions: recombinant PfPK6, Kinase-Glo ATP depletion luminescence
Chain of Plasmodium falciparum protein kinase 6 (PK6, PF3D7_1337100) (Q8IDW1 1-305): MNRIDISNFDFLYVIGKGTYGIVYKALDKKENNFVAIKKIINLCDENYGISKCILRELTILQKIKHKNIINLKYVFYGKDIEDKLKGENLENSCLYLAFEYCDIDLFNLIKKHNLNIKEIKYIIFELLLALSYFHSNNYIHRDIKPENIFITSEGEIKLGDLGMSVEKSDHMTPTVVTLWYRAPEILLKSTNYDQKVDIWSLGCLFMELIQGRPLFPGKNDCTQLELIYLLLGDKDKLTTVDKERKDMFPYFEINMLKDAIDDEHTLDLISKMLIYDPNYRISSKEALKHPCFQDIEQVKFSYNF

[7] = molecular target: Protein kinase 7 (PK7), Plasmodium falciparum 3D7 (PF3D7_0213400) (UniProt Q7YTF7); assay: inhibition of Plasmodium PK7 catalytic activity – biochemical, TCAMS antimalarial set, Kinase-Glo luminescence (AID 1159587); conditions: recombinant PfPK7, Kinase-Glo ATP depletion luminescence
Chain of Protein kinase 7 (PK7), Plasmodium falciparum 3D7 (PF3D7_0213400) (Q7YTF7 1-343): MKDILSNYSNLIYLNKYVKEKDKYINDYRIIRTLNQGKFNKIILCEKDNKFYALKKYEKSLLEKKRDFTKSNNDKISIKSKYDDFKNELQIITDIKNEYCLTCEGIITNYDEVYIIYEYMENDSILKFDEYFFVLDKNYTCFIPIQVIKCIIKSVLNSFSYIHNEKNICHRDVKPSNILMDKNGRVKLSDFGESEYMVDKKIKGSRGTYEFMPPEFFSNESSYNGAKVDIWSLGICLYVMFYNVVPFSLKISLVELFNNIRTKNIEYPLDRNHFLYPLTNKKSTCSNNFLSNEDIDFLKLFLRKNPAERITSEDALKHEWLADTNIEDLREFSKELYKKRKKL

[8] = molecular target: Calcium-dependent protein kinase 4 (Plasmodium falciparum (isolate 3D7)) (UniProt Q8IBS5); assay: PfCDPK4 kinase inhibitors, biochemical, TCAMS library (AID 1159588; cut-off not given, nearly all actives have IC50 up to about 0.91 µM); conditions: recombinant PfCDPK4, Kinase-Glo ATP depletion luminescence
Chain of Calcium-dependent protein kinase 4 (Plasmodium falciparum (isolate 3D7)) (Q8IBS5 whole entry, looked up): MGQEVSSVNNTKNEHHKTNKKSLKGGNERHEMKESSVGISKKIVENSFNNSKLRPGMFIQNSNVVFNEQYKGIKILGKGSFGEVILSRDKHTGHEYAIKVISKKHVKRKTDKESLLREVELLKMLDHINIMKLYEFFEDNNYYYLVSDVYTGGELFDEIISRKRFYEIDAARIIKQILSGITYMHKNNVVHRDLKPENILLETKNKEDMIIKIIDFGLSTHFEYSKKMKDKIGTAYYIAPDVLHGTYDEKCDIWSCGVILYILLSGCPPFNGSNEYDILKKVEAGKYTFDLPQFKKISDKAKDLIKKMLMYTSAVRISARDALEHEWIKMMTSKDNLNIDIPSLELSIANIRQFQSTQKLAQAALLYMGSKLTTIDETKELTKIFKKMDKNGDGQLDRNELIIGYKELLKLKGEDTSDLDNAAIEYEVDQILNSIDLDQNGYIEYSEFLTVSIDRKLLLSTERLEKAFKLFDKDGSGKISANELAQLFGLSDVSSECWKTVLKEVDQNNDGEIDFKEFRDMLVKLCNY

Cc1ccc(NC(=O)c2ccc(CN3CCCN(Cc4cccc(C#N)c4)CC3)cc2)cc1F
inactive: growth inhibition [1] 19% | inhibition [2] 49% | inhibition [3] -3% | outcome [5] | outcome [6] | outcome [7] | outcome [8]
active: growth inhibition [4] 98%

O=[N+]([O-])c1cccc(CNCC2CCN(Cc3ccc(O)cc3)CC2)c1
active: growth inhibition [4] 98%
inactive: growth inhibition [1] 5% | inhibition [2] 8% | inhibition [3] 1% | outcome [5] | outcome [6] | outcome [7] | outcome [8]

Cc1ccc(/C=C/C(=O)NC2CCC(N3CCC(c4ccccc4C)CC3)CC2)cc1C (stereo not given)
inactive: growth inhibition [1] 43% | inhibition [2] 12% | inhibition [3] -3% | outcome [5] | outcome [6] | outcome [7] | outcome [8]
active: growth inhibition [4] 100%

NC(N)=Nc1nc(-c2cccc(NC(=O)NCc3cccc4ccccc34)c2)cs1
active: growth inhibition [4] 101%
inactive: growth inhibition [1] 32% | inhibition [2] 14% | inhibition [3] 5% | outcome [5] | outcome [6] | outcome [7] | outcome [8]

c1ccc(CNCc2cccc(-c3csc(-c4nc5ccccc5[nH]4)c3)c2)cc1
inactive: inhibition [2] 24% | inhibition [3] -3% | outcome [5] | outcome [6] | outcome [7] | outcome [8]
active: growth inhibition [1] 54% | growth inhibition [4] 102%

O=C(/C=C/c1ccc(Cl)c(Cl)c1)NCCCCCN1CCC(NS(=O)(=O)c2cc(Cl)cc(Cl)c2)CC1
active: growth inhibition [4] 83%
inactive: growth inhibition [1] 5% | inhibition [2] 7% | inhibition [3] 3% | outcome [5] | outcome [6] | outcome [7] | outcome [8]

COc1c(C2CCN(CCN3CCC(NC(=O)c4ccc(-c5ccc(C(F)(F)F)cc5)cc4)CC3)CC2)ccc2c1CCCC2
inactive: growth inhibition [1] 35% | inhibition [2] 42% | inhibition [3] 0% | outcome [5] | outcome [6] | outcome [7] | outcome [8]
active: growth inhibition [4] 82%

COc1ccc2nc3cc(Cl)ccc3c(N)c2c1
active: growth inhibition [1] 100% | inhibition [2] 100% | growth inhibition [4] 102%
inactive: inhibition [3] -5% | outcome [5] | outcome [6] | outcome [7] | outcome [8]

Cc1cc2[nH]c(-c3ccc(C(=O)NCCCN4CCN(c5cccc(Cl)c5)CC4)cc3)nc2cc1Cl
inactive: inhibition [2] 1% | inhibition [3] 6% | outcome [5] | outcome [6] | outcome [7] | outcome [8]
active: growth inhibition [1] 73% | growth inhibition [4] 98%

COc1cc2nccc(Nc3ccc4c(cnn4Cc4cccc(F)c4)c3)c2cc1OC
inactive: inhibition [2] 29% | inhibition [3] -6% | outcome [5] | outcome [6] | outcome [7] | outcome [8]
active: growth inhibition [1] 99% | growth inhibition [4] 101%

Cc1cc(N[C@@H](Cc2ccccc2)C(=O)NCCOc2ccccc2)nc(NCC2CCCCC2)n1
active: growth inhibition [1] 75% | growth inhibition [4] 100%
inactive: inhibition [2] 30% | inhibition [3] -1% | outcome [5] | outcome [6] | outcome [7] | outcome [8]

Cc1cc2nc(-c3ccc(SCC(=O)Nc4ccc5c(c4)OCCO5)nc3)[nH]c2cc1C
active: growth inhibition [4] 85%
inactive: growth inhibition [1] 6% | inhibition [2] 17% | inhibition [3] 9% | outcome [5] | outcome [6] | outcome [7] | outcome [8]

O=S1(=O)C=C(c2ccccc2)CC1
active: inhibition [2] 57% | growth inhibition [4] 97%
inactive: growth inhibition [1] 44% | inhibition [3] -1% | outcome [5] | outcome [6] | outcome [7] | outcome [8]

O=c1[nH]c2c(c(O)c1[N+](=O)[O-])CCC2
active: growth inhibition [4] 97%
inactive: growth inhibition [1] 1% | inhibition [2] 9% | inhibition [3] -5% | outcome [5] | outcome [6] | outcome [7] | outcome [8]

O=C(N[C@H]1CCN(Cc2ccc(OCCCN3CCCCC3)cc2)C1)c1cc(Cl)cc(Cl)c1
inactive: growth inhibition [1] 35% | inhibition [2] 13% | inhibition [3] -1% | outcome [5] | outcome [6] | outcome [7] | outcome [8]
active: growth inhibition [4] 99%

CCCCCCCCS(=O)(=O)NCCCC1CCN(CCCCCNC(=O)C=Cc2ccc(Cl)c(Cl)c2)CC1
inactive: growth inhibition [1] 26% | inhibition [3] 6% | outcome [5] | outcome [6] | outcome [7] | outcome [8]
active: inhibition [2] 100% | growth inhibition [4] 91%

CC(C(=O)N1CCCC1)N1CCN(S(=O)(=O)c2ccc(C(C)(C)C)cc2)CC1 (stereo not given)
active: growth inhibition [1] 86% | growth inhibition [4] 98%
inactive: inhibition [2] 4% | inhibition [3] 0% | outcome [5] | outcome [6] | outcome [7] | outcome [8]

COC(=O)c1ccc2nc(-c3cc(-c4cccc(-c5ccccc5)c4)cnc3N)[nH]c2c1
inactive: inhibition [2] 25% | inhibition [3] 5% | outcome [5] | outcome [6] | outcome [7] | outcome [8]
active: growth inhibition [1] 61% | growth inhibition [4] 101%

O=C(NC1CCCC1)c1ccc(N2CCC(NCc3cccc(C(F)(F)F)c3)CC2)cc1
active: growth inhibition [1] 75% | growth inhibition [4] 87%
inactive: inhibition [2] 11% | inhibition [3] 1% | outcome [5] | outcome [6] | outcome [7] | outcome [8]

FC(F)(F)c1ccc2nccc(NN=Cc3cccnc3)c2c1
active: growth inhibition [4] 101%
inactive: growth inhibition [1] 40% | inhibition [2] -9% | inhibition [3] -8% | outcome [5] | outcome [6] | outcome [7] | outcome [8]

From PubChem BioAssay
